Consider 10 molecules from ChEMBL document CHEMBL3988442, “University of Dundee, Small-Polar-MMV Screening Library” (2021).

Common to all, as to parameters: scale not given: direction of the effect not stated beside the values
Assay [1] concerns the target Protein translocase subunit SecA (Escherichia coli (strain K12)) (UniProt P10408). Kind of assay: Assay to Identify E. coli SecA ATPase Inhibitors. As to conditions: 30 µM. Type of assay: functional.
Assay [2] addresses T1, Ubiquitin-activating enzyme e1, putative (Leishmania donovani (strain BPK282A1)) (UniProt E9BSI1).
T1 sequence (whole entry): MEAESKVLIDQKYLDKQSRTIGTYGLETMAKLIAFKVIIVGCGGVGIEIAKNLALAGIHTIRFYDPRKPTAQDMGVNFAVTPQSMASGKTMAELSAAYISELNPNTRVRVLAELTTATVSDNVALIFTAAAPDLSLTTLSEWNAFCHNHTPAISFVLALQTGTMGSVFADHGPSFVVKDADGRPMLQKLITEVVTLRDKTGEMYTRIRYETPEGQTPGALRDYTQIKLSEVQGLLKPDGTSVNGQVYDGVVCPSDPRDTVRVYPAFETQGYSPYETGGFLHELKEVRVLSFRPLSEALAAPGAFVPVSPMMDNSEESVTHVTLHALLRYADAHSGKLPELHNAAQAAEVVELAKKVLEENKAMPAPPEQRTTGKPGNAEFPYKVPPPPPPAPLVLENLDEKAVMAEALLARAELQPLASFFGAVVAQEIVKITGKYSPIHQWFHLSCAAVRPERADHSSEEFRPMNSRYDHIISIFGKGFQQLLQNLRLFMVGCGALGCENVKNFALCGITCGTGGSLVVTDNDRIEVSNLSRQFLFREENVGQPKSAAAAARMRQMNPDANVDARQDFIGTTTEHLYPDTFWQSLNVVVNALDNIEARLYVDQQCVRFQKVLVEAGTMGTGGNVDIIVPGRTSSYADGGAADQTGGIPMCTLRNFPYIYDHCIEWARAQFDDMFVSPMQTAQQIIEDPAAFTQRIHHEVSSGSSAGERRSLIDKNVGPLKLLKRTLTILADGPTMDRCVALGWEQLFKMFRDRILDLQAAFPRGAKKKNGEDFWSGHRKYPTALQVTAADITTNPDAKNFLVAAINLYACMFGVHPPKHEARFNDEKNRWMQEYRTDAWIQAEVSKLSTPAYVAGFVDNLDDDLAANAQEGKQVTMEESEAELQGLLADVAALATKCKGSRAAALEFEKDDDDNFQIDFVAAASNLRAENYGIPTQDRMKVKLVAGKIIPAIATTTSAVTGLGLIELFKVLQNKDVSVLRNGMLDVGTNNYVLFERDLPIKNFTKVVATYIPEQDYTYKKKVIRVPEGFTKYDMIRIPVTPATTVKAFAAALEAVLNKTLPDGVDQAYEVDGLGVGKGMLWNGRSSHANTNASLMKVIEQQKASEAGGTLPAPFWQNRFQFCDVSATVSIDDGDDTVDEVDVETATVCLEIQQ
Kind of assay: Leishmania donovani Ubiquitin Activating Enzyme (LdE1). Type of assay: functional. As to conditions: 30 µM.

In assay [3] the target is AMP-activated protein kinase, AMPK (Homo sapiens) (UniProt P54646+O43741+P54619+Q9UGJ0+Q9Y478+Q13131+Q9UGI9). Kind of assay: AMP-dependent Kinase enzyme assay. An in vitro enzyme assay that detects ADP turnover that is directly proportional to AMPK activity. This uses naive AMPK that is activated during the assay with MK-8722. In kind it is functional. As to conditions: 30 µM.

Assay [4] concerns the target Sialic acid-binding Ig-like lectin 9 (Homo sapiens) (UniProt Q9Y336). Kind of assay: Hs-Siglec9 ALPHAscreen SOP 20170721. The note with it: 10 µM.
In the next assay the test system is Trypanosoma cruzi. Kind of assay: Trypanosoma cruzi phosphomannomutase and mannose-1-phosphate guanylyltransferase assay. The note with it: 10 µM. Type of assay: functional.
The target of assay [5] is T2, Arginase-2, mitochondrial (Homo sapiens) (UniProt P78540).
T2 sequence (whole entry): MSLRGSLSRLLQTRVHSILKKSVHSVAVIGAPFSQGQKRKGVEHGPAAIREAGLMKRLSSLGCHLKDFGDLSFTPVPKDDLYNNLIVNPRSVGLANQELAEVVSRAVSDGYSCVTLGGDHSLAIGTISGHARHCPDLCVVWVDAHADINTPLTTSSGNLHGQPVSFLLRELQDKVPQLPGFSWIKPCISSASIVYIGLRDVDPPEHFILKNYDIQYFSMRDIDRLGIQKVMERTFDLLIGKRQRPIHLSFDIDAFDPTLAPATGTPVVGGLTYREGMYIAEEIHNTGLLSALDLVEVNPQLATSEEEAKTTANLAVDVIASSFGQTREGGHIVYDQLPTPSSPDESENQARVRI
Kind of assay: in vitro enzyme assay to detect the production of urea directly proportional to the activity of Arginase II. Note: in the data most compounds retested in dose-response had high values. Type of assay: functional. As to conditions: 33.3 µM.

The target in assay [6] is T3, Proteasome subunit beta (Trypanosoma cruzi) (UniProt O96673).
T3 sequence (whole entry): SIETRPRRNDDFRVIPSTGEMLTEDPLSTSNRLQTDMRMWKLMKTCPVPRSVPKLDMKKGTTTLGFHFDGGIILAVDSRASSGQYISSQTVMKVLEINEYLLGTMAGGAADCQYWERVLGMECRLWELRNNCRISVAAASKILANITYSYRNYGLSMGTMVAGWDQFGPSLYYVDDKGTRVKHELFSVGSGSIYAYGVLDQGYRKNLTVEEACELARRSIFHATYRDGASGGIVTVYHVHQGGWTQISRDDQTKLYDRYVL
Description: Trypanosoma cruzi proteasome chymotrypsin-like activity (TcProtChymo) assay. Note: in the data most compounds retested in dose-response had high values. The note with it: 9.37 µM. Type of assay: functional.

The species entered for another assay is Homo sapiens. Description: To identify inhibition of the IFN signalling (Jak-Stat) pathway via expression of an eGFP reporter gene under the control of an IFN-stimulated response element (ISRE) containing MxA promoter. Type of assay: functional. The note with it: 30 µM.
Assay [7] concerns the target T4, Tyrosyl-tRNA synthetase, putative (Trypanosoma cruzi (strain CL Brener)) (UniProt Q4DSP6).
T4 sequence (whole entry): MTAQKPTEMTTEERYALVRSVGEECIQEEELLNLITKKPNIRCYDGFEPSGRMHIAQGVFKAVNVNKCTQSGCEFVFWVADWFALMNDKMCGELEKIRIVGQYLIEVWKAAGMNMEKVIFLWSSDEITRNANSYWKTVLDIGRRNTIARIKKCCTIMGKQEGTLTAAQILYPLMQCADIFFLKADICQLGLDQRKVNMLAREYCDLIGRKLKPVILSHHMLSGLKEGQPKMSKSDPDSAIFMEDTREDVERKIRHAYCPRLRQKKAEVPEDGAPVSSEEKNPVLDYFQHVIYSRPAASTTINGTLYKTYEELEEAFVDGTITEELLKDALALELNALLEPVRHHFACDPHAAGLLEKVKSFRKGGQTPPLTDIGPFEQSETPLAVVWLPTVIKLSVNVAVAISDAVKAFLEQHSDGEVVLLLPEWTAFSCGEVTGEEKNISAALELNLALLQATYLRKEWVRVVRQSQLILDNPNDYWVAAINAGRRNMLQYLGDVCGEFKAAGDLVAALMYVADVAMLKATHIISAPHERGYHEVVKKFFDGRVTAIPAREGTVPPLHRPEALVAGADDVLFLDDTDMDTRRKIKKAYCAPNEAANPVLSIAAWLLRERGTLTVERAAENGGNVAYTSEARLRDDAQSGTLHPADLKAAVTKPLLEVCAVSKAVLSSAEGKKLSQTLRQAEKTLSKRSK
Description: Trypanosoma cruzi tyrosyl tRNA synthetase (TcYRS) _High Tyrosine SOP. Note: in the data most compounds retested in dose-response had high values. In kind it is functional. The note with it: 30 µM.

The target of assay [8] is T4, Tyrosyl-tRNA synthetase, putative (Trypanosoma cruzi (strain CL Brener)). Description: Trypanosoma cruzi tyrosyl tRNA synthetase (TcYRS) SOP. In kind it is functional. The note with it: 30 µM.
Assay [9] deals with Chromo domain-containing protein 1 (Saccharomyces cerevisiae (strain ATCC 204508 / S288c) (Baker's yeast)) (UniProt P32657). Kind of assay: ScCHD-1 Enzyme Inhibition Assay. Note: in the data most compounds retested in dose-response had high values. Type of assay: functional. As to conditions: 30 µM.
Chromo domain-containing protein 1 (Saccharomyces cerevisiae (strain ATCC 204508 / S288c) (Baker's yeast)), sequence (P32657 whole entry, the tested form may be a part): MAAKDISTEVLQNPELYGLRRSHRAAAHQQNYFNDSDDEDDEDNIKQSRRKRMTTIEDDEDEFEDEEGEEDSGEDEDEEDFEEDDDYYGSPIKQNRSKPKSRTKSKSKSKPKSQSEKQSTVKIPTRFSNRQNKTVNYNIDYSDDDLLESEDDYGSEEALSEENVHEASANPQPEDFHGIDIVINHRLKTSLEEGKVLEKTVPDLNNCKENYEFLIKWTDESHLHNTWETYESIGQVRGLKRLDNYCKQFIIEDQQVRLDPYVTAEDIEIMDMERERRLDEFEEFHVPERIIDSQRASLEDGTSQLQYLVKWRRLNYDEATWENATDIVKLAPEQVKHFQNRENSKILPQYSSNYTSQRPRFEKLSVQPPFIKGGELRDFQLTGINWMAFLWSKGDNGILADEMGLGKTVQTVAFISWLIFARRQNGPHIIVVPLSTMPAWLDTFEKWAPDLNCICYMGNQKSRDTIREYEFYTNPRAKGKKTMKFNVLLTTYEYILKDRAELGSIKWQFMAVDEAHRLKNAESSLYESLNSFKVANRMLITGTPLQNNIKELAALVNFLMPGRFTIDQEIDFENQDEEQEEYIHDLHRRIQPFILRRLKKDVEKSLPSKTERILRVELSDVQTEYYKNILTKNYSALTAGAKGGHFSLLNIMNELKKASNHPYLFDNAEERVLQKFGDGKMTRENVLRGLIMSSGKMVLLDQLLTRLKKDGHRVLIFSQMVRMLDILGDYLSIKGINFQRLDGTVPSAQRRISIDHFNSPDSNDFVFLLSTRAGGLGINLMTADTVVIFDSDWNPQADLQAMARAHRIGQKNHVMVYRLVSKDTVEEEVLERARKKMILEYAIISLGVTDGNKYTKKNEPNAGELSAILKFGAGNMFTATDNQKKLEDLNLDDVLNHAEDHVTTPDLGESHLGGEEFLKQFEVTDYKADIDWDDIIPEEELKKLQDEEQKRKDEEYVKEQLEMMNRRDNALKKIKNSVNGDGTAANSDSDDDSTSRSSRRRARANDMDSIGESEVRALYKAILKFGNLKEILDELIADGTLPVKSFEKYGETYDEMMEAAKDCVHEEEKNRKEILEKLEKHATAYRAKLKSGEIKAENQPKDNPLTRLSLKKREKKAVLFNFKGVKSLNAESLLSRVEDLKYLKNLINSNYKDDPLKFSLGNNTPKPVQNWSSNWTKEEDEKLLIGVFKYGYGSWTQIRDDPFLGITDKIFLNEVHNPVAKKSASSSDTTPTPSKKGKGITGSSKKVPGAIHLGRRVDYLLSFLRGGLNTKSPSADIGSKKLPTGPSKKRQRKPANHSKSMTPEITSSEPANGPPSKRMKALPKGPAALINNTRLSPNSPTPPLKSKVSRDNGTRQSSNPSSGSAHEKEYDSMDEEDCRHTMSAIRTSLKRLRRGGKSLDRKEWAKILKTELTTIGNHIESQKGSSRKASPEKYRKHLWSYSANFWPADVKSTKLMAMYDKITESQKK

Each structure is given as a SMILES string. For some assays here: Measured potencies and affinities stand elsewhere.

Sialic acid-binding Ig-like lectin 9 (Homo sapiens), sequence (Q9Y336 whole entry): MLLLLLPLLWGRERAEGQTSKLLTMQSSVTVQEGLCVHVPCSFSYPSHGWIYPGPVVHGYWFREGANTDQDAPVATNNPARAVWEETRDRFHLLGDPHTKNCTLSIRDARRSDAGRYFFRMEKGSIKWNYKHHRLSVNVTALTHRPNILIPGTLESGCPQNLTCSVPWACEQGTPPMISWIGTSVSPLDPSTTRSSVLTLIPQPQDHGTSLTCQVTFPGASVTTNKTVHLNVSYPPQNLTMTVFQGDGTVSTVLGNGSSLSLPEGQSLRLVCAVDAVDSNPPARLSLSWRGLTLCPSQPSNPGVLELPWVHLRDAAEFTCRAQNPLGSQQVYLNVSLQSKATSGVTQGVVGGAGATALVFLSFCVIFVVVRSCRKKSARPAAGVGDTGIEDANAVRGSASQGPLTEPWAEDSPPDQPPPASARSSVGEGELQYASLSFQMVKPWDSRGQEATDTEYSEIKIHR
Protein translocase subunit SecA (Escherichia coli (strain K12)), sequence (P10408 whole entry): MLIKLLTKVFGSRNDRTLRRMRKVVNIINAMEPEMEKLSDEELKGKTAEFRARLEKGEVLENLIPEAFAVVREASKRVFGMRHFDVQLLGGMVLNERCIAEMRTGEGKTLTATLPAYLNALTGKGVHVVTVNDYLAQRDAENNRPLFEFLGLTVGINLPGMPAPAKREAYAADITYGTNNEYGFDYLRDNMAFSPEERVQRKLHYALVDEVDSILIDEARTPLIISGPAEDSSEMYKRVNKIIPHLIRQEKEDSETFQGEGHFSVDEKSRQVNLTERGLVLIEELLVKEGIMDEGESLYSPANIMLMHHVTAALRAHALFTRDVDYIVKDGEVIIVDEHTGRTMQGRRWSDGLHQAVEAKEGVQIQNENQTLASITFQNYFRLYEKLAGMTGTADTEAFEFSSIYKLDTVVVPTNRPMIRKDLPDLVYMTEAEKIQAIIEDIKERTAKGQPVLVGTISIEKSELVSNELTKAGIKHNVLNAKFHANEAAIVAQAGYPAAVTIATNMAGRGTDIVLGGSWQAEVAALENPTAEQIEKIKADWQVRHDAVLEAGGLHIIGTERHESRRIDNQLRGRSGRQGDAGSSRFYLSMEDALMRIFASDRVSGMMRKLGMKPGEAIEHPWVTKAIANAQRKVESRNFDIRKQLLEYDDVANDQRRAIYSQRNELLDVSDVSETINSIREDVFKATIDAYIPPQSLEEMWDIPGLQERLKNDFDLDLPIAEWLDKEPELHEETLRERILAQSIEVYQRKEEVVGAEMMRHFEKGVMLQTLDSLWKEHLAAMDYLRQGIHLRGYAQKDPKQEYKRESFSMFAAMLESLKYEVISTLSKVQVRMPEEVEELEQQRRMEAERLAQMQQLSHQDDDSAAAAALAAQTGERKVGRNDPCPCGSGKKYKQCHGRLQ

Take `COc1cccc2c1OCC(CNC(=O)CCCN1CCOCC1)C2` (stereo not given): the Percent Effect in assay [1] was -1.74%; in [2], 5.41%; in assay [3], -7.92%; in [4], 19.8%; in the assay with Trypanosoma cruzi, 2.05%; in [5], -0.248%. Besides, the Percent Effect in assay [6] is 13.1%; in the assay listed under Homo sapiens, 11.9%; in [7], 8.6%; in assay [8], 18.5%; in [9] it was -5.59%.
For `CN(Cc1ccco1)Cc1ccccc1CNC(=O)c1cc[nH]n1`, the Percent Effect was -2.78% in assay [1]; 0% in [2]; -0.254% in assay [3]; 5.67% in assay [4]; -6.56% in the assay with Trypanosoma cruzi; 0.952% in assay [5]. The Percent Effect in assay [6] is 15.2%; in the assay listed under Homo sapiens it was 18.9%; in assay [7] it was 1.59%; in assay [8], 4.88%; in [9] it was -4.37%.
Take `Cn1ccc(C(=O)NC2CCN(c3ncccn3)CC2)cc1=O`: the Percent Effect in [1] was -2.08%; in assay [2] it was 13.5%; in assay [3], -7.39%; in assay [4], 7.92%; in the assay with Trypanosoma cruzi, -0.0943%; in [5], 0.401%. For the same molecule, the Percent Effect was 9.73% in [6]; 5.6% in the assay listed under Homo sapiens; 1.48% in assay [7]; 11.1% in assay [8]; -9.93% in [9].
For `O=C(NCc1ccc(OCC2CC2)nc1)c1c(F)cccc1F`, the Percent Effect is -0.518% in [1]; 2.63% in assay [2]; 4.21% in [3]; -0.689% in assay [4]; -5.16% with Trypanosoma cruzi; -11.8% in assay [5]. Besides, the Percent Effect in assay [6] is 15.1%; in the assay filed under Homo sapiens, 11.7%; in assay [7] it was 3.19%; in assay [8], 7.79%; in assay [9], -4.74%.
With `CCOCc1ncn2c1CN(C(=O)Nc1cccc(C)c1)CC2`, the Percent Effect is -0.857% in assay [1]; -173% in assay [2]; 3.58% in assay [3]; 1.03% in assay [4]; -2.54% with Trypanosoma cruzi; 0.417% in assay [5]. The Percent Effect came to 9.21% in [6]; 2.31% in the assay listed under Homo sapiens; 12.9% in assay [7]; 13.4% in assay [8]; 1.64% in assay [9].
For the molecule `CC(c1nc(C2CC2)no1)N1CCN(Cc2ccccc2F)CC1` (stereo not given), the Percent Effect in [1] was -2.5%; in assay [2], 3.8%; in assay [3], 3.7%; in [4], 3.98%; in the assay on Trypanosoma cruzi, -0.718%; in [5] it was 2.8%. Further, the Percent Effect in [6] was 1.2%; in the assay listed under Homo sapiens, -11.4%; in assay [7] it was 2.08%; in assay [8], 7.59%; in [9], -0.861%.
For the molecule `Cc1ccc(NC2CCN(C(=O)CCNS(C)(=O)=O)CC2)nn1`, the Percent Effect was -4.31% in assay [1]; -2.7% in assay [2]; -5.25% in assay [3]; 9% in [4]; -0.279% with Trypanosoma cruzi; -5.36% in assay [5]. For the same molecule, the Percent Effect in assay [6] is -5.21%; in the assay filed under Homo sapiens, 2.45%; in [7] it was 1.98%; in assay [8], 6.1%; in assay [9], 7.54%.
`O=C(CN1CCN(CC(O)C2CC2)CC1)NCc1ccc(F)cc1` (stereo not given): the Percent Effect is -3.06% in assay [1]; 10.4% in assay [2]; 6.87% in assay [3]; 0.218% in [4]; 4.83% in the assay on Trypanosoma cruzi; 9.68% in assay [5]. Besides, the Percent Effect in assay [6] is 13.1%; in the assay listed under Homo sapiens, 22.2%; in assay [7], 8.47%; in [8], 19.2%; in assay [9] it was -7.59%.
`CCc1noc(CN(C)Cc2ccc(N3CCCCC3)cc2)n1`: the Percent Effect is -2.48% in assay [1]; 2.6% in [2]; 0.261% in [3]; 13% in assay [4]; 3.83% with Trypanosoma cruzi; 15.2% in assay [5]. For the same molecule, the Percent Effect in assay [6] was 13.5%; in the assay filed under Homo sapiens, 5.54%; in assay [7], -6.45%; in assay [8] it was -8.64%; in assay [9], -6.82%.
Regarding `O=C(Cn1cc(C(=O)O)ccc1=O)Nc1ccc(F)cc1Cl`, the Percent Effect in assay [1] is -1.48%; in assay [2], 14.7%; in assay [3], 2.96%; in assay [4], 5.48%; in the assay with Trypanosoma cruzi, 1.18%; in assay [5] it was -12.2%. The Percent Effect was 11.5% in assay [6]; -15% in the assay filed under Homo sapiens; 6.35% in [7]; 5.13% in assay [8]; -9.34% in [9].
